# In PubChem BioAssay (NCI):
# Compounds without any hit were thinned out: in the full panel of roughly 79,000, 15% have a hit. The source made the active and inactive calls. Rule as the data show it: active = growth inhibition above about 70%; inactive = the rest.
# Assay: NCI Yeast Anticancer Drug Screen. Data for the sgs1 mgt1 strain (AID 161);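 also: 0% = growth of cultures given vehicle only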
# Details: S. cerevisiae sgs1 mgt1 strain, at 50.0 µM, active compounds read high
# Outline: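 Percent growth inhibition was derived by comparing compound-exposed mutant yeast with vehicle-exposed cultures. The strain carries alterations in DNA damage repair.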
row,SMILES,growth inhibition
1,NS(=O)(=O)c1ccc(NC2=CC(=O)C(=O)c3ccccc32)cc1,-21.4% (inactive)
2,CC(=O)NC1CC(=O)N(c2ccccc2)C1=O (stereo not given),12.2% (inactive)
3,O=C1Nc2ccccc2C1O (stereo not given),-37.5% (inactive)
4,N=c1ccn(CC(O)COc2ccccc2)cc1 (stereo not given),-5.95% (inactive)
5,CN(C)CCC(=O)N1CCc2c([nH]c3ccccc23)C1c1cccnc1 (stereo not given),-21.6% (inactive)
6,CCOC(=O)C(=[N+]=[N-])C(=O)CN1C(=O)c2ccccc2C1=O,-31.5% (inactive)
7,CCCCCCCCCC/C=C/c1c(C)[nH]c2ccccc2c1=O,-6.3% (inactive)
8,O=P12N(CCN1c1ccccc1)CCN2c1ccccc1,-13.8% (inactive)
9,O=C1OCC/C1=C1/NC2CCCCC2NC1=O (stereo not given),1.15% (inactive)
10,C=C(C)C(=O)N1c2ccc(OC)cc2CC1C(=O)OCC (stereo not given),7.05% (inactive)
11,C/C(=N\NC(=O)c1ccncc1)c1cccc(Br)c1,5.35% (inactive)
12,NC(=O)SCC(=O)Nc1ccccc1O,2.25% (inactive)
13,CCCCOP(=O)(OCCCC)C(c1ccccc1)(c1ccccc1)c1ccccc1,49.8% (inactive)
14,Cn1ncc(C(=O)O)c1[N+](=O)[O-],8.35% (inactive)
15,CCNc1ncnc2c1cnn2C1CCCCC1,-5.85% (inactive)
16,C=CCOC1OC(CS(=O)(=O)O)C(OC(C)=O)C(OC(C)=O)C1OC(C)=O (stereo not given),-1.1% (inactive)
17,C=C(C)COc1ccc(-c2ccccc2)cc1,8% (inactive)
18,O=S(=O)(O)ON=C1c2ccccc2-c2ccccc21,10.4% (inactive)
19,CC(=O)C1(N=Nc2ccc(S(N)(=O)=O)cc2)CCOC1=O (stereo not given),-27.1% (inactive)
20,CC(C)C(N)=O,-7.15% (inactive)

row,SMILES,growth inhibition
1,Cc1[nH]ccc2c3ccc(=O)cc3n(S(=O)(=O)O)c12,-1.45% (inactive)
2,CC(C)CCC(=O)O,-4.4% (inactive)
3,CC1(C)N=C(N)NC(Nc2ccc(Cl)cc2)=N1,10.8% (inactive)
4,Nc1nc(N)nc(Cc2ccccc2)n1,-17.9% (inactive)
5,C#CCC1CCCC/C1=N\Nc1ccc([N+](=O)[O-])cc1[N+](=O)[O-] (stereo not given),-4.4% (inactive)
6,Cc1ccc(S(=O)(=O)N(CCOS(C)(=O)=O)CCOS(C)(=O)=O)cc1,-0.8% (inactive)
7,CCOc1ccccc1/C=C1\NC(=O)NC1=O,-35% (inactive)
8,NC(=O)OCC(COc1ccc(Cl)cc1)OC(=O)c1cc([N+](=O)[O-])cc([N+](=O)[O-])c1 (stereo not given),20.4% (inactive)
9,C(=NCCSSCCN=Cc1ccccc1)c1ccccc1,18.6% (inactive)
10,CCN(CC)c1ncnc2c1nc(C)n2Nc1ccccc1,1.3% (inactive)
11,O=C(NC(Cc1ccc(O)cc1)C(=O)O)C(=O)c1c[nH]c2ccc([N+](=O)[O-])cc12 (stereo not given),-23.1% (inactive)
12,CC(C#N)NC(=O)NC(C)C(N)=O (stereo not given),-5% (inactive)
13,CN(C)CCCn1cnc2cc(Cl)c(Cl)cc21,-21% (inactive)
14,O=c1nc2n(cc1/C=C\Br)C1CC(O)C(CO2)O1 (stereo not given),-24.1% (inactive)
15,CC(C)(C)NC(=O)c1cccc(C(=O)NC(C)(C)C)n1,-0.3% (inactive)
16,COc1ccccc1N=NC1=C2Nc3ccccc3N=C1N(c1ccccc1OC)C(=S)N2c1ccccc1C,-16.4% (inactive)
17,Cc1cc(C)nc(Sc2c([N+](=O)[O-])ncn2C)n1,-20.9% (inactive)
18,CCOCCC(=N)OCC,7.9% (inactive)
19,C/C=C\CCCCC,15.4% (inactive)
20,CN(c1nc(=[N+](C)C)ss1)C1CCCCC1,16.1% (inactive)

# Assay: NCI Yeast Anticancer Drug Screen. Data for the cln2 rad14 strain (AID 165);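 also: 0% = growth equal to vehicle treated cultures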
# Details: S. cerevisiae cln2 rad14 strain, at 50.0 µM, active compounds read high
# Outline: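 Strain: cln2 rad14 yeast, altered in cell cycle control and DNA damage repair. Read-out: growth inhibition vs vehicle.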
row,SMILES,growth inhibition
1,NS(=O)(=O)c1ccc(NC2=CC(=O)C(=O)c3ccccc32)cc1,2.4% (inactive)
2,CC(=O)NC1CC(=O)N(c2ccccc2)C1=O (stereo not given),5.9% (inactive)
3,O=C1Nc2ccccc2C1O (stereo not given),-17.7% (inactive)
4,N=c1ccn(CC(O)COc2ccccc2)cc1 (stereo not given),10.6% (inactive)
5,CN(C)CCC(=O)N1CCc2c([nH]c3ccccc23)C1c1cccnc1 (stereo not given),6.55% (inactive)
6,CCOC(=O)C(=[N+]=[N-])C(=O)CN1C(=O)c2ccccc2C1=O,-7.7% (inactive)
7,CCCCCCCCCC/C=C/c1c(C)[nH]c2ccccc2c1=O,-6.5% (inactive)
8,O=P12N(CCN1c1ccccc1)CCN2c1ccccc1,19.6% (inactive)
9,O=C1OCC/C1=C1/NC2CCCCC2NC1=O (stereo not given),-24.6% (inactive)
10,C=C(C)C(=O)N1c2ccc(OC)cc2CC1C(=O)OCC (stereo not given),12.8% (inactive)
11,C/C(=N\NC(=O)c1ccncc1)c1cccc(Br)c1,6.6% (inactive)
12,NC(=O)SCC(=O)Nc1ccccc1O,0.05% (inactive)
13,CCCCOP(=O)(OCCCC)C(c1ccccc1)(c1ccccc1)c1ccccc1,42.5% (inactive)
14,Cn1ncc(C(=O)O)c1[N+](=O)[O-],-37.6% (inactive)
15,CCNc1ncnc2c1cnn2C1CCCCC1,-35.9% (inactive)
16,C=CCOC1OC(CS(=O)(=O)O)C(OC(C)=O)C(OC(C)=O)C1OC(C)=O (stereo not given),21.6% (inactive)
17,C=C(C)COc1ccc(-c2ccccc2)cc1,-4.95% (inactive)
18,O=S(=O)(O)ON=C1c2ccccc2-c2ccccc21,10.4% (inactive)
19,CC(=O)C1(N=Nc2ccc(S(N)(=O)=O)cc2)CCOC1=O (stereo not given),32.4% (inactive)
20,CC(C)C(N)=O,-3% (inactive)

row,SMILES,growth inhibition
1,Cc1[nH]ccc2c3ccc(=O)cc3n(S(=O)(=O)O)c12,18.4% (inactive)
2,CC(C)CCC(=O)O,-9.6% (inactive)
3,CC1(C)N=C(N)NC(Nc2ccc(Cl)cc2)=N1,-20.8% (inactive)
4,Nc1nc(N)nc(Cc2ccccc2)n1,-58.4% (inactive)
5,C#CCC1CCCC/C1=N\Nc1ccc([N+](=O)[O-])cc1[N+](=O)[O-] (stereo not given),-1.75% (inactive)
6,Cc1ccc(S(=O)(=O)N(CCOS(C)(=O)=O)CCOS(C)(=O)=O)cc1,-2.1% (inactive)
7,CCOc1ccccc1/C=C1\NC(=O)NC1=O,-14.9% (inactive)
8,NC(=O)OCC(COc1ccc(Cl)cc1)OC(=O)c1cc([N+](=O)[O-])cc([N+](=O)[O-])c1 (stereo not given),17.6% (inactive)
9,C(=NCCSSCCN=Cc1ccccc1)c1ccccc1,10.1% (inactive)
10,CCN(CC)c1ncnc2c1nc(C)n2Nc1ccccc1,7.4% (inactive)
11,O=C(NC(Cc1ccc(O)cc1)C(=O)O)C(=O)c1c[nH]c2ccc([N+](=O)[O-])cc12 (stereo not given),0.45% (inactive)
12,CC(C#N)NC(=O)NC(C)C(N)=O (stereo not given),-48.3% (inactive)
13,CN(C)CCCn1cnc2cc(Cl)c(Cl)cc21,-0.8% (inactive)
14,O=c1nc2n(cc1/C=C\Br)C1CC(O)C(CO2)O1 (stereo not given),13.3% (inactive)
15,CC(C)(C)NC(=O)c1cccc(C(=O)NC(C)(C)C)n1,-7.9% (inactive)
16,COc1ccccc1N=NC1=C2Nc3ccccc3N=C1N(c1ccccc1OC)C(=S)N2c1ccccc1C,-11.5% (inactive)
17,Cc1cc(C)nc(Sc2c([N+](=O)[O-])ncn2C)n1,4.65% (inactive)
18,CCOCCC(=N)OCC,9.45% (inactive)
19,C/C=C\CCCCC,24.1% (inactive)
20,CN(c1nc(=[N+](C)C)ss1)C1CCCCC1,-39.5% (inactive)
